65 molecules from PubChem BioAssay AID1259372 (The Scripps Research Institute Molecular Screening Center, 2018) can be followed below.

Screen size: about 4,700 compounds; about 760 (16%) were called active.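 The calls were made as follows: active = inhibition above a cutoff derived from the DMSO control wells (cut at about 28% in these data); inactive = the rest.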 These entries were drawn from the full list.

Microphthalmia-associated transcription factor (Homo sapiens), sequence (O75030 whole entry, looked up): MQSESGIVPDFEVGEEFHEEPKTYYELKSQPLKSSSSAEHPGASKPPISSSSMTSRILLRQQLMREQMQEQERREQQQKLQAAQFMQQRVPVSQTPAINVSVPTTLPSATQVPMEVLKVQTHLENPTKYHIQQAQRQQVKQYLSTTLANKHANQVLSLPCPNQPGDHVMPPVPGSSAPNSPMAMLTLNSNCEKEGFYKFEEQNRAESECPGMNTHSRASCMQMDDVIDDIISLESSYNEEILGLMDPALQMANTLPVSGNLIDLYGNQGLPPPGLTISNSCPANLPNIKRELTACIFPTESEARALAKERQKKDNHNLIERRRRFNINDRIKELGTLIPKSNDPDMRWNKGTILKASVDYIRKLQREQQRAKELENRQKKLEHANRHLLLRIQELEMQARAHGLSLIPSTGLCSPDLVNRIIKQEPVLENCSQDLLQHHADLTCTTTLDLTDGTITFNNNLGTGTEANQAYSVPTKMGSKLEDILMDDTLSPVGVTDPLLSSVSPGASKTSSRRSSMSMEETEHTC

This assay concerns the target Microphthalmia-associated transcription factor (Homo sapiens) (UniProt O75030). The assay can be described thus: blockers of human MITF dimerization – biochemical, AlphaScreen, triplicate, confirmation (AID 1259372). The conditions noted are these: AlphaScreen MITF homodimerization, biotin/His-MITF beads; at 2.6 µM; stronger effect = higher value.
Consider `CCN(C(=O)Cc1nc(N)n[nH]1)C1(C(=O)Nc2ccccc2)CCCCC1`, for which the inhibition – broadly, the drop in the measured response relative to a control, in per cent – is 105% (active).

Take `CCCS(=O)(=O)N1CCN(Cc2cccc(Cl)c2)CC1`: the inhibition is 4.65% (inactive).

Take `CCCn1c(C)cc(-c2csc(NC(=O)Cc3ccsc3)n2)c1C`: the inhibition is 21.7% (inactive).

As to `Cc1nc(NC2CC2)cc(-c2ccc(F)cc2)n1`, the inhibition is 12% (inactive).

With `COc1cc(N2CCOCC2)ccc1Nc1cc(Nc2ccccc2-n2cccn2)c(C(F)(F)F)cn1`, the inhibition is 31.5% (active).

Consider `O=C(CN1CCN(CC(=O)c2ccco2)CC1)Nc1ccc(Cl)c(Cl)c1`, for which the inhibition is 10.7% (inactive).

For `N#C/C(=C/c1ccc(-c2ccc3c(c2)C(=O)NC3=O)o1)C(=O)O`, the inhibition is 6.58% (inactive).

`Cc1nnc(N2CCC(Cc3ccccc3)CC2)c2ccccc12`: the inhibition is 2.32% (inactive).

Regarding `COc1ccc(C(=O)COC(=O)CNS(=O)(=O)/C=C/c2ccc(C)cc2)cc1OC`, the inhibition is 7.42% (inactive).

As to `COc1cc(CN2CCN(Cc3ccc(Cl)cc3)CC2)c([N+](=O)[O-])cc1OC`, the inhibition was 5.78% (inactive).

For the molecule `COc1ccc(CN2CCN(Cc3ccccc3C)CC2)c(OC)c1OC`, the inhibition is -1.26% (inactive).

On to `O=[N+]([O-])c1ccccc1S(=O)(=O)N1CCN(C2Cc3ccccc3C2)CC1`, for which the inhibition is 4.35% (inactive).

As to `CCOc1cc(CN2CCN(Cc3ccccn3)CC2)ccc1OC`, the inhibition was 13.2% (inactive).

On to `N#Cc1ccc(/C=N/NC(=O)c2cc([N+](=O)[O-])cc([N+](=O)[O-])c2)cc1`, for which the inhibition was 3.87% (inactive).

`Cc1cccc(OCCN2CCNCC2)c1C`: the inhibition was -3.54% (inactive).

Consider `COc1ccc(C(CNCc2cc(=O)oc3cc4c(cc23)CCC4)N2CCOCC2)cc1` (stereo not given), for which the inhibition is 10.3% (inactive).

For the molecule `COc1cccc(/C=C(\C#N)c2nc3ccccc3[nH]2)c1OCc1ccc(Cl)cc1Cl`, the inhibition is 0.99% (inactive).

For `CC1CCCCC1NC(=O)CSc1nnc(-c2ccncc2)n1CCCN(C)C` (stereo not given), the inhibition was 8.82% (inactive).

Regarding `COc1cc(CN2CCN(Cc3ccco3)CC2)c([N+](=O)[O-])cc1OC`, the inhibition was 16.3% (inactive).

As to `COC(=O)c1cccc(NS(=O)(=O)c2ccc3ccccc3c2)c1C`, the inhibition is 1.98% (inactive).

On to `COc1ccc(CN2CCN(Cc3cccnc3)CC2)cc1OCc1ccccc1`, for which the inhibition is 3.98% (inactive).

In the case of `COc1ccc(Cn2nnc(C(=O)Nc3cccc(Cl)c3)c2N)cc1`, the inhibition was 8.84% (inactive).

Take `Cc1ccc(C)c(OCCN2CCOCC2)c1C`: the inhibition was 15.2% (inactive).

Consider `CCSc1ccccc1C(=O)N1CCN(c2ccc(-c3ccccn3)nn2)CC1`, for which the inhibition is 111% (active).

Turning to `O=C(CNCc1ccc(F)cc1)Nc1ccc(N2CCCC2)cc1`, the inhibition is 17.1% (inactive).

Regarding `CCS(=O)(=O)N1CCN(C2CCCCC2C)CC1` (stereo not given), the inhibition was -1.17% (inactive).

`O=C(Nc1ccc(-c2ccncc2)c(C(F)(F)F)c1)C1COc2ccccc2O1` (stereo not given): the inhibition was 42.5% (active).

With `CCN(CCN(C)C)Cc1c(Cl)cccc1Cl`, the inhibition was -9.82% (inactive).

Turning to `CC(=O)N1CCN(C(=O)c2ccc(N3CC4CC(C3)c3cccc(=O)n3C4)c(NC(=O)c3cccnc3)c2)CC1` (stereo not given), the inhibition is -11.6% (inactive).

For the molecule `CCCS(=O)(=O)N1CCN(Cc2ccccc2Br)CC1`, the inhibition is 7.16% (inactive).

With `Cn1c(=O)oc2cc(S(=O)(=O)N3CCC(C(=O)NC(C)(C)C)CC3)ccc21`, the inhibition is -16.9% (inactive).

Take `Cc1cnc(NCc2ccc3c(c2)OCO3)nc1Nc1ccccc1`: the inhibition was -0.48% (inactive).

With `CN(C)c1cccc(Nc2ccc(-c3cccc(C=O)c3)cn2)c1`, the inhibition is 65.7% (active).

Turning to `COc1ccc(C(=O)N2CCN(Cc3ccccc3C(F)(F)F)CC2)cc1OC`, the inhibition was 3.61% (inactive).

For the molecule `CCN1CCN(CCCCOc2ccccc2F)CC1`, the inhibition is 6.76% (inactive).

On to `O=C(c1ccc2c(c1)C(=O)N(Cc1cccnc1)C2=O)c1ccc2c(c1)C(=O)N(Cc1cccnc1)C2=O`, for which the inhibition was 51.2% (active).

With `CN(CCC(=O)O)Cc1cccc(Cl)c1`, the inhibition was -8.04% (inactive).

As for `Cc1cc(NC(=O)CNCCCN(C)C)no1`, the inhibition is 2.39% (inactive).

As for `COc1ccc(NC(=O)CN2CCN(C)CC2)c(OC)c1`, the inhibition is 13% (inactive).

For the molecule `Cc1ccc(CN2CCN(Cc3ccncc3)CC2)cc1`, the inhibition is 15.2% (inactive).

`CC(=O)N1CCN(CC(=O)Nc2ccc(C)c(F)c2)CC1`: the inhibition is -10.5% (inactive).

As to `CN1CCC(N2CCN(c3ccccc3Cl)CC2)CC1`, the inhibition was 10.4% (inactive).

Take `Cc1cccc(NC(=O)CNCCN2CCCCC2)c1C`: the inhibition is 7.31% (inactive).

Turning to `COc1ccc(C(=O)NCCN2CCN(c3nc4c(C)c(C)ccc4s3)CC2)cc1`, the inhibition was -5.73% (inactive).

On to `O=c1c2ccccc2ncn1CCCCOc1ccccc1F`, for which the inhibition is 15.3% (inactive).

As to `CCC(C)c1ccccc1NC(=O)CN(C)CC(=O)Nc1ccccc1SC` (stereo not given), the inhibition was -6.92% (inactive).

`CC(NCCCN1CCOCC1)C(=O)Nc1ccccc1` (stereo not given): the inhibition is 5.64% (inactive).

As to `COc1cc(CN(CCN(C)C)Cc2ccccc2)cc(OC)c1`, the inhibition was 15.3% (inactive).

Take `N#Cc1ccc(OCC(=O)Nc2nc(-c3ccccn3)cs2)cc1`: the inhibition was 22.3% (inactive).

`O=C(O)CCCCCNC(=O)/C(=C\c1ccco1)NC(=O)c1ccccc1`: the inhibition is 25.9% (inactive).

As to `c1cc2c(cc1CN1CCN(C3CCCC3)CC1)OCO2`, the inhibition is -0.1% (inactive).

Turning to `CCNc1nc(NCC)nc(C(=O)O)n1`, the inhibition is 54.9% (active).

Regarding `COc1cccc(CN2CCN(C/C=C/c3ccccc3)CC2)c1OC`, the inhibition was 2.33% (inactive).

Turning to `CC1CCCC(N2CCN(Cc3ccccc3Cl)CC2)C1` (stereo not given), the inhibition was -6.77% (inactive).

`Cc1cc(S(=O)(=O)Nc2ccc3c(c2)OCCO3)ccc1-n1cnnn1`: the inhibition was 5.76% (inactive).

Regarding `Cc1cc(C(C)(C)C)ccc1OCCN1CCNCC1`, the inhibition is -3.14% (inactive).

For `CSc1ccc(CN2CCN(S(=O)(=O)c3ccc([N+](=O)[O-])cc3)CC2)cc1`, the inhibition was 19.9% (inactive).

For the molecule `O=S(=O)(c1ccc(Br)cc1Cl)N1CCN(CCc2ccncc2)CC1`, the inhibition is 11.6% (inactive).

For `O=C(c1cccc(Cl)c1)N1CCN(Cc2cccnc2)CC1`, the inhibition is 16.8% (inactive).

Turning to `COc1ccc(CN2CCCC(C(=O)N3CCCCC3)C2)cc1` (stereo not given), the inhibition is -32.4% (inactive).

As for `Fc1cccc(CN2CCN(C3CCC(c4ccccc4)CC3)CC2)c1` (stereo not given), the inhibition is 11.2% (inactive).

Consider `CCCCCCOC(=O)c1cc(C(=O)OCCCCCC)c(C)nc1C`, for which the inhibition was -4.67% (inactive).

In the case of `CC[C@@H]1NC(=O)[C@H]2CN(C(=O)NCc3ccccc3)CCN2C1=O`, the inhibition is 73.6% (active).

Consider `CCc1ccc(OCCCCn2ccnc2)cc1`, for which the inhibition is -7.12% (inactive).

As for `CC(C)c1ccc(C2/C(=C(/O)c3ccccc3)C(=O)C(=O)N2CCN(C)C)cc1` (stereo not given), the inhibition is 4.9% (inactive).
